Compound activity as filed in PubChem.
Shown are actives, neighbours in structure and some others; about 6% of the full set was active somewhere.
D3 ag: D3 dopamine receptor (human) agonism; max activation, %; 0.58% of 410,000 active; D3R DiscoveRx beta-arrestin cells, luminescence, 90 min; AID 652048; P35462; in the data active means max activation above about 30%; further: 0% is about no effect
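Agonist mode: compounds and dopamine controls were applied to plated cells for 90 min at 37 degrees C after an overnight attachment at 1500 cells/well. Luminescent read-out followed 30 - 60 minutes at room temperature with DiscoveRx detection reagent.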
DRD3 antagonist: D3 dopamine receptor (human) antagonism | max response, negative = inhibition, % | D3R cells, DiscoveRx beta-arrestin luminescence, antagonist mode; hits give low values | 2.5% of 360,000 active | P35462 | AID 652054; in the data active means max response below about -50%; inconclusive means no clear call, values can overlap the other calls; further: on the % scale 0 is the no-effect control and ±100 the full control effect
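Cells plated overnight at 1500 cells/well, then exposed to library compounds with dopamine controls for 90 minutes at 37 degrees C. DiscoveRx reagent added for 30–60 minutes at room temperature; luminescence read, quantitative HTS format.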
D1 potentiator: potentiators of human D1 dopamine receptor | HEK293 TREx D1 cells, calcium flux, dopamine EC20 potentiation | potentiation, % at 10 µM | 0.036% of 360,000 active; in the data active means potentiation above about 30%; further: 0% is about no effect
Target sequence (P21728 whole entry, looked up): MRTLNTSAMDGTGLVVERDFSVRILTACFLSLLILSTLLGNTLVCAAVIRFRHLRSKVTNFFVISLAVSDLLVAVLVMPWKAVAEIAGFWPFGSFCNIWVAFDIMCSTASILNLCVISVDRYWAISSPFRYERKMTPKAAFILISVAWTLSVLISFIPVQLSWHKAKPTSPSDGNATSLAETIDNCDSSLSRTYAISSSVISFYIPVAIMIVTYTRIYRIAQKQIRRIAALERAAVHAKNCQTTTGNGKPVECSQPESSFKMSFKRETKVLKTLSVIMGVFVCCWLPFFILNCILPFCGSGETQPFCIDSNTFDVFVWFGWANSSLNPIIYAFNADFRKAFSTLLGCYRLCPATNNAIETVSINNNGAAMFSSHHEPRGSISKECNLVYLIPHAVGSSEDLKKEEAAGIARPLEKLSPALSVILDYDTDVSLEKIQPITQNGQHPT
D1 antagonist: antagonists of human D1 dopamine receptor; P21728; HEK293 TREx D1 cells, calcium flux, dopamine EC80; hits give low values; activity change, negative = inhibition, % at 10 µM; 3.2% of 360,000 active; in the data active means activity change below about -30%; further: on the % scale 0 is the no-effect control and ±100 the full control effect
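Antagonism measured as reduced calcium response to an EC80 dopamine addition following 180 s compound pre-read; cells were inducible HEK293 Trex D1 plated overnight at 30 C, read kinetically at 1 cycle/sec.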
D1 agonist: human D1 receptor agonism; P21728; HEK293 T-REx D1 cells, calcium flux, agonist mode; activation, % at 2 µM; 1% of 360,000 active; AID 504660; in the data active means activation above about 30%; further: 0% is about no effect
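Tetracycline-induced HEK293 TREx D1 cells, force-coupled to calcium signalling, were dye-loaded with a no-wash calcium kit. Compound was pin-added after a 10 s baseline. Fluorescence was read kinetically at 1 cycle/s for 180 s, with calcium rises flagged as agonism.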
Starred values were filed as active, the others as inactive; ? = inconclusive; · = no result given; + = active, no number.

SMILES	D3 ag	DRD3 antagonist	D1 potentiator	D1 antagonist	D1 agonist
N#CC1=C(S)N(c2ccc(F)cc2)C(c2ccco2)NC1=O (stereo not drawn)	-5.0	-4.4	-4.0	-1.5	4.0
COc1ccc(NC(=O)CN(c2cccc(C)c2C)S(=O)(=O)c2ccccc2)cc1OC	5.6	·	-0.5	0.6	-1.6
Cc1ccc(NC(=S)N2CCCC(c3nc4ccc(C)cc4[nH]3)C2)c(C)c1 (stereo not drawn)	-8.0	-15.3	-4.3	-31.3*	-1.5
O=C(Oc1ccc2c(=O)c(Oc3ccc4ccccc4c3)coc2c1)c1cccnc1	5.7	5.2	-9.1	-36.7*	11.4
C#CCNC(=O)C[C@@H]1C[C@@]2(C(=O)OCC)CCCC=C2N(CCCCCCCC)C1=O	-3.8	19.5	·	·	·
Cc1ccc(N/N=C(\C#N)C(=O)c2ccsc2)cc1	7.4	0.0	-5.2	-46.6*	8.6
CCCCc1ccc(S(=O)(=O)Nc2ccc(C)c(NS(C)(=O)=O)c2)cc1	-10.1	-9.4	-4.9	-35.1*	22.8
CC(CC(=O)Nc1ccc2c(c1)c(=O)n(C)n2-c1cccs1)c1ccccc1 (stereo not drawn)	-16.5	-52.7*	·	·	·
Cc1cccnc1NC(=O)C1CCN(S(=O)(=O)c2ccc3c(c2)CCC(=O)N3)CC1	0.0	40.0	1.9	-42.6*	0.2
O=C(OCc1ccccc1)c1ccc(NCc2cc(O)ccc2O)cc1	-8.2	-67.7*	·	·	·
COc1cc(OC)c2c(OC)cccc2n1	16.0	8.3	-3.6	-82.3*	0.1
CS(=O)(=O)c1ccc2nc(NC(=O)CCNC(=O)c3ccc(Cl)cc3)sc2c1	-0.1	8.4	-3.6	-47.2*	0.4
COc1ccc(OCC(=O)NCC(c2ccc(OC)cc2)N2CCOCC2)cc1 (stereo not drawn)	-34.7	·	-0.1	2.6	-1.9
CCOc1ccc(CCNC(=O)c2cnc3sc(N4CCCCCC4)nn3c2=O)cc1	14.6	·	-4.1	7.4	0.7
COc1cccc(NC(=O)CSc2nnc(Cc3cccs3)n2-c2ccc(C)cc2)c1	17.2	79.9	15.3	19.5	15.3
O=S(=O)(Nc1nc2ccccc2[nH]1)c1ccc(Cl)cc1	-6.1	-22.5	-2.8	-19.6	1.7
O=Cc1c(Cl)nc2ccccn2c1=O	-4.6	-66.7*	-16.9	7.9	4.6
CCCCOc1ccc(S(=O)(=O)NC(=O)NCc2ccc(OCCC)cc2)cc1	4.6	6.6	-14.9	-38.4*	0.7
COc1cc(S(=O)(=O)NC2CCSc3ccccc32)ccc1NC(C)=O (stereo not drawn)	6.4	5.3	2.0	-11.4	5.8
Cc1cc(C)cc(NC(=O)CCCn2c(=O)c3cccn3c3ccccc32)c1	5.1	·	-4.7	-70.5*	4.6
NC1=NC2(CCCCC2)n2c(nc3ccccc32)N1	4.9	5.7	-3.1	-3.8	9.6
Cc1ccc(Nc2nc(-c3ccc(F)cc3)cs2)nc1	6.7	37.9	-5.8	-36.8*	2.4
CC(C)NS(=O)(=O)c1ccc2nc(NC(=O)c3cncc(Br)c3)sc2c1	6.3	·	1.2	-52.2*	2.1
COc1ccc(Br)cc1CN1CCN(Cc2c[nH]c3ccccc23)CC1	-49.5	-89.9*	-17.5	-14.5	37.8*
Cc1cc(C)c2c(N)c(C(=O)Nc3ccc(F)cc3)sc2n1	-10.2	-8.1	-2.1	-2.3	0.5
SMILES	D3 ag	DRD3 antagonist	D1 potentiator	D1 antagonist	D1 agonist
O=C(NC1CCN(Cc2ccccc2)CC1)c1cncc(Br)c1	-22.0	-85.8*	-3.0	-14.2	9.6
NC(=O)c1ccc(C[C@H](C(=O)O)N2C(=O)c3ccc(C(=O)O)cc3C2=O)cc1	·	·	6.8	21.8	4.8
CCN(CC)c1ccc(C(=O)OCc2cc(=O)oc3cc(O)ccc23)cc1	-2.4	5.8	-10.9	-32.6*	1.8
COc1ccc(OC)c(CN(CCN2CCOCC2)C(=O)Nc2cccc(Cl)c2)c1	-9.0	0.0	-0.3	-31.2*	2.3
COc1ccccc1NC(=O)C1CCCN(S(=O)(=O)c2ccccc2)C1 (stereo not drawn)	-1.5	4.3	3.5	-30.9*	4.4
O=C(O)Cc1ccc(NC(=S)NCc2ccco2)cc1	-0.9	6.4	-2.1	-39.5*	1.2
CC(C)(C)NC(=O)CN1CCC(O)(c2ccccc2)CC1	-16.6	+	0.1	0.6	3.9
Cc1nn(-c2ccc(F)cc2F)c2c1-c1nc(N3CCCC3)ncc1CC2	-3.5	-2.0	-17.6	-41.5*	0.4
Cc1ccc(C(=O)O)cc1N1C(=O)c2cccc3c([N+](=O)[O-])ccc(c23)C1=O	4.8	-14.9	-1.1	-3.5	6.9
Cc1ccccc1-c1cc2nc(Oc3cccc4ccccc34)n(C)c(=O)c2s1	4.5	7.1	·	·	·
O=c1cc(C(F)(F)F)[nH]c2c(C(F)(F)F)cccc12	23.8	56.7	-5.0	-22.3	31.6*
CN(C)CCCNCCCCNC(=O)/C=N/O	0.2	15.7	3.6	-22.7	3.9
COc1ccc(N2C(=O)c3ccccc3NC(=O)C2C(=O)NCC(C)C)cc1 (stereo not drawn)	1.5	3.7	·	·	·
CCN1C(=O)[C@H]2[C@@H](c3ccc(-c4cc(C(C)=O)cs4)cc3)N3CCC[C@@]3(C(=O)OC)[C@H]2C1=O	1.1	36.9	-8.6	-31.1*	-1.1
CCOc1ccc(CNc2nc3nc(C)c(Cc4ccccc4)c(=O)n3[nH]2)cc1	-9.0	·	-0.4	2.4	-1.7
CC(=O)c1ccccc1OCC(O)CN1CCN(c2ccccn2)CC1 (stereo not drawn)	14.9	-11.6	7.5	-4.0	-1.0
CCCS(=O)(=O)NC(=O)C1(C)CCN(C(=O)c2ccc(OC)cc2OC)C1 (stereo not drawn)	4.7	-4.0	·	·	·
O=C(Nc1ccc(F)c(Cl)c1)Nc1nnc([C@H]2C[C@H](O)[C@@H](CO)O2)s1	-1.7	-10.0	·	·	·
Oc1c(Br)cc(Br)cc1C=Nc1ccc2c(c1)OCCO2	-12.0	-63.5*	-3.5	26.8	3.3
CN(Cc1ccccc1F)C(=O)c1ccc(Oc2ccccc2)cc1	0.1	-7.0	-8.8	-31.2*	2.8
Cc1ccc(S(=O)(=O)c2nnn(-c3ccc(F)c(Cl)c3)c2N)cc1	1.3	·	1.9	-23.3	75.6*
CCOC(=O)c1ccc(NC(=O)c2ccc(CN3C(=O)CCn4nc(C)cc43)cc2)cc1	-3.7	·	-2.9	14.1	0.9
COc1ccc(OC)c(NC(=O)COc2coc(CN3CCc4ccccc43)cc2=O)c1	2.3	9.3	-10.1	-36.0*	6.6
COc1ccccc1NC(=O)Cn1c(=O)c(CNc2ccc(C)cc2)cc2cc3c(cc21)OCCO3	-0.4	·	4.3	-16.4	3.9
CCCCCCCCCCCCCC(=O)OCC(COP(=O)([O-])OCC[N+](C)(C)C)OC(=O)CCCCCCCCCCCCC (stereo not drawn)	-0.6	·	·	·	·
